# The full list was thinned out, with hits kept by preference.
# Pf Dd2 growth – inhibitors of Plasmodium falciparum Dd2 growth | P. falciparum Dd2 growth, SYBR Green, 72 h | Potency, µM (highest dose often 28.9 µM), inactives show at the top dose activity, negative = inhibition, most hits filed as inhibitors | hit rate 4.3% among 120,000 | AID 1347417; active = well fitted inhibition curve with a large enough effect;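 note: plate controls were DMSO vehicle for no effect and reference drug for full effect; nearly all actives have a fitted effect of over 65% in size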
#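 Infected erythrocytes (Dd2, 0.3% parasitemia, 2.5% hematocrit final) are added to compound in RPMI-1640/Albumax II medium, grown 72 h at 37C in low oxygen, then lysed with saponin/Triton-X containing SYBR Green and read by fluorescence.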
# Numbers without * were called inactive; i = inactive; [ ] = another dose, or the depositor's remark. Potency is the fitted concentration of half-maximal effect.
SMILES,Pf Dd2 growth
CCOc1ccc(-c2nnc(CCC(=O)NCCc3ccccc3)c(=O)[nH]2)cc1,-18.2%
COc1ccc(NC(=O)Cn2nc3n(c2=O)CCCC3)cc1OC,40.6%
CC(C)(C)OC(=O)N1CC(c2ccccc2)C1,i
CCc1c(CN2CCN(c3ccccc3F)CC2)csc1C,-0.8%
O=[S+]([O-])(c1ccccc1)N1CC2(COCCN(c3nccc(C(F)(F)F)n3)C2)C1,21.2%[44.1 µM]
Cc1ccc(C(=O)N2CCc3sc(C(=O)NCc4cccc(F)c4)cc3C2)cc1,i
Cc1cccc(C(=O)N2CCC3(CC2)CC(c2ccccc2)C(=O)N3)c1 (stereo not drawn),-8.6%
CCN1c2cc(C(=O)NCc3ccc(C)cc3)ccc2C(=O)N2CCCCCC21 (stereo not drawn),-9.0%
COc1cc(OC)c(NC(=O)c2cn(C)c(=O)c3cc(OC)c(OC)cc23)cc1Cl,14.9%
COc1ccc(CN2Cc3cc(NC(=O)c4ccc([N+](=O)[O-])cc4)ccc3OC(C)C2=O)c(OC)c1 (stereo not drawn),10µM*
c1cnc2nc(-c3ccncc3)[nH]c2c1,-19.4%[44.1 µM]
COC1CCOC2(CCN(C(=O)c3ccc4ccccc4n3)CC2)C1 (stereo not drawn),11.1%
O=C(NC1CCN(Cc2ccccc2)CC1)C1CCc2ncc(-c3ccsc3)n2C1 (stereo not drawn),8.91µM*
CCOC(=O)c1ccc(Nc2nc(C(=O)OCC)nc3ccccc23)cc1,i
O=C(O)COc1ccc(-c2nccc3c2C(=O)N(Cc2c[nH]c4ccccc24)CC(COc2ccccc2)O3)cc1 (stereo not drawn),i
COc1ccc(C(=O)N2CCn3c(nnc3[C@@H]3C[C@@H](O)CN3C(C)C)C2)c(OC)n1,-27.5%
Cc1c(Cl)cccc1NC(=O)c1oc2ccc(S(=O)(=O)N3CCC4(CC3)OCCO4)cc2c1C,12.6µM*
Cc1cnc(CC2CCN(C(=O)N(C)C)C2)n1CC1CC1 (stereo not drawn),-2.7%
CC(C)NC(=O)C[C@@H]1c2nc(NC(=O)C3CCCCC3)sc2C[C@@H]2[C@](C)(CO)[C@H](O)CC[C@]21C,10µM*
CN1C[C@@H](NC(=O)Nc2ccccc2)C[C@H]1c1nc(-c2ccc(Cl)cc2)no1,-14.9%[44.1 µM]
NC(=O)c1cccc(-c2cc(-c3cccnc3)c3cncn3c2)c1,-4.0%[44.1 µM]
CC1(C)C(=O)N(CCOc2ccccc2)[C@H]2CN(c3cccc(C(F)(F)F)c3)C[C@@H]2[S+]1(=O)[O-],-3.7%
CCn1cc(S(=O)(=O)N2CCCC(c3nc(-c4ccccc4)no3)CCNC(=O)CC2)cn1 (stereo not drawn),-18.6%
O=C(Cc1c[nH]c2ncc(-c3cccnc3)cc12)NC1CC1,i
O=c1cc(-c2ccccc2)c2ccc3c(c2o1)CN(Cc1cccc(Cl)c1)CO3,0.631µM*
SMILES,Pf Dd2 growth
O=C1N(C2CCOCC2)C[C@H]2CN(Cc3ccccc3F)CCN12,-4.4%[44.1 µM]
CC(=O)Nc1ccc2c(c1)S(=O)(=O)N=C(CC(C)C)N2CC(C)C,3.98µM*
COc1ccc(-c2nnc([C@H]3CCN(S(=O)(=O)Cc4ccccc4)C3)o2)cc1,10µM*
CC(C)NC(=O)N[C@H]1C[C@H]2C(=O)NC[C@@H](CCC(=O)NC3CC3)N2C1,40.0%[44.1 µM]
COCCn1cc(CN2CCN(Cc3ccccc3F)CC2)ccc1=O,22.5%
O=C(Nc1ccc([C@@H](O)[C@H]2COCC(=O)N2Cc2ccccn2)cc1)c1cnccn1,16.5%[44.1 µM]
O=C(c1ccc2[nH]ccc2c1)N1CC[C@@H]2COCCN(Cc3cccnc3)[C@@H]2C1,4.1%
COc1cc(C(=O)Nc2ccc(NC(=O)c3ccc(C(C)(C)C)cc3)cc2)cc(OC)c1OC,i
O=C(NC1CCCN(c2cc(-c3ccc(Cl)cc3)[nH]n2)C1)c1ccc2c(c1)OCO2 (stereo not drawn),i
Cc1sc2c(c1C)c(=O)n(CCc1ccccc1)c(=O)n2Cc1ccccc1Cl,53.9%
O=C(N[C@H]1C[C@H]2C(=O)Nc3ccccc3C(=O)N2C1)c1cccnc1,15.3%[44.1 µM]
CC(C)c1nc2c(c(-c3ccc(O)cc3)n1)CCN(Cc1cncs1)CC2,-7.9%
COc1cc(Cl)c(C)cc1NC(=O)Cn1cc(S(=O)(=O)N2CCN(c3ccccc3F)CC2)c2ccccc2c1=O,11.2µM*
NC(=O)N1CCCC(C(=O)N2CCN(Cc3cccc(O)c3)CC2)C1 (stereo not drawn),8.4%
Cc1cc(C)c(NC(=O)Cn2cccc2-c2nc(-c3ccc4c(c3)OCO4)no2)c(C)c1,10.5%
O=C(NCC1CCOCC1)Nc1ccccc1C(F)(F)F,38.6%
O=C(CN1CCOC1=O)N1CCC(Cc2nncn2-c2ccccc2)CC1,-4.3%
N#Cc1ccc(CN2CCCCCCNC(=O)[C@@H]3C[C@@H](C(=O)N4CCc5ccccc5C4)C[C@@H]32)cc1,2.82µM*
CCn1cnnc1CC1CCN(S(=O)(=O)c2ccccc2C)CC1,-18.5%
